High-throughput results as filed in PubChem.
Pf growth 96h – P. falciparum growth inhibition at 96 hours; P. falciparum luciferase reporter growth, 96 h; Potency, µM (doses to about 28.7 µM), actives largely listed as inhibitors; hit rate 6.9% among 320,000; AID 504834
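Two-generation exposure (96 h) targets delayed-death phenotype. Reporter parasites carrying integrated firefly luciferase, in red cells at 2% hematocrit and 0.05% parasitemia final, kept at 37 C, 5% CO2; luminescence loss indicates inhibition.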
Pf growth 48h – inhibits P. falciparum growth in the first generation, 48 h. P. falciparum luciferase growth in erythrocytes, 48 h. Potency, µM (doses to about 28.7 µM), usual class: inhibitors. hit rate 5.9% among 310,000
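Luminescence readout; reporter = integrated firefly luciferase in P. falciparum. RBC culture at 2% hematocrit, 0.1% parasitemia final, 37 C/5% CO2; decreased signal taken as growth inhibition.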
Giardia FBPA inh – blocks Giardia fructose-bisphosphate aldolase activity; A8B2U2; purified Giardia FBPA; Potency, µM (doses to about 59.6 µM), actives largely listed as inhibitors; hit rate 0.71% among 290,000; also: nearly all actives have a fitted effect of over 55% in size
Target sequence (A8B2U2 whole entry, looked up): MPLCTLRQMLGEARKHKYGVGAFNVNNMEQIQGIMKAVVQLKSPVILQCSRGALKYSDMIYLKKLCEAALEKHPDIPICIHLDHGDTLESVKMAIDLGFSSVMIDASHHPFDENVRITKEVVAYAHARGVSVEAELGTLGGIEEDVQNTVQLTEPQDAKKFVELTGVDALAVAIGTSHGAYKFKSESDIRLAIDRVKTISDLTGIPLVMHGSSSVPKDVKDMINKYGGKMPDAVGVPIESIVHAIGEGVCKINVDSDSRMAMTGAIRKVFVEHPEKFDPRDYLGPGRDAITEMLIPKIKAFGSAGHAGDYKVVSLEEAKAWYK
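Giardia FBPA (40 nM reagent) was preincubated 10 min at RT with compound (up to 57.5 uM final), then substrate plus GAPDH/TPI/NAD/arsenate coupling system with diaphorase/resazurin was added; resorufin fluorescence (525/598 nm) was read after 20 min.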
Shiga toxin inh – Shiga toxin inhibition | AID 2315 | hit rate 9.2% among 290,000 | inhibition, % at 38.7 µM | Vero cells, Shiga toxin protein synthesis inhibition reporter; in the data active = inhibition mostly above about 28%, no sharp cut-off; inactive = mostly below about 43%
Cycloheximide cs – counter-screen for Shiga toxin inhibitors: cycloheximide protein synthesis inhibition; cell reporter, cycloheximide protein synthesis inhibition counterscreen; max response, %; hit rate 12% among 300,000; AID 2314; in the data active = max response mostly above about 13%, no sharp cut-off; inactive = mostly below about 14%; also: read at 38.3 µM for the half of the compounds with a filed dose
NS1 function inh – inhibitors of influenza NS1 protein function; AID 2326; Potency, µM (doses to about 46.1 µM); hit rate 0.4% among 270,000; calls by dose curve; also: actives are rising curves; nearly all actives have a fitted effect of over 50% in size
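Read-out: OD600 growth recovery of NS1-expressing budding yeast. Cells grown overnight at 30C in -URA glucose medium, washed, resuspended and diluted 1:100 in 2% galactose assay medium, pH 6.0. Same strain lacking NS1 served as positive control.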
Of the large screens only hits and unclear results are named; the others gave an inactive call. Rows were chosen to be rich in hits. Some 21% of all compounds tested hit in one or more screens of this group. Unless noted, calls follow the shape of the dose curve; as a rule, active = well fitted curve in the direction sought with a large enough effect; inconclusive = small, poorly fitted or top-dose-only effect, or another doubt; inactive = no such curve, though single readings can be large; an effect the other way counts as inactive or inconclusive.

Cn1c(=O)[nH]c(=O)c2c1nc(N1CCOCC1)n2CCN1CCOCC1	Pf growth 48h 1.85µM
CC1CC(Nc2ccccc2N)=CC(=O)O1 (stereo not drawn)	Shiga toxin inh 48, Cycloheximide cs 28 (no result: Pf growth 96h)
CC(=O)NC(NC(=S)Nc1ccccc1Br)C(Cl)(Cl)Cl (stereo not drawn)	none (no result: NS1 function inh)
CN(CCCN1CCCCC1)C(=O)CCc1nnc(C2CCCCC2)o1	none
COc1ccccc1Nc1nc(N)nc(CSc2nc(C)cc(C)n2)n1	none (no result: Pf growth 96h)
O=C(NC1CCCC1)c1cc2c(ccc3ccccc32)o1	Shiga toxin inh 60, Cycloheximide cs 44 (no result: Pf growth 48h)
Cc1[nH]n(-c2ccccc2)c(=O)c1/C=N/c1nn[nH]n1	none
CCOc1cc(/C=N\NC(=O)c2ccc(NC(=O)C(C)(C)C)cc2)ccc1OC(=O)c1cccc(C)c1	Pf growth 96h inconclusive, Pf growth 48h inconclusive
CC1=NNC(=O)C1CC(=O)N/N=C/C(C)=C/c1ccccc1 (stereo not drawn)	none (no result: NS1 function inh)
CC(=O)Nc1ccc2c(c1)nc(C)n2Cc1ccccc1	Pf growth 96h 0.41µM (no result: Shiga toxin inh)
Cc1ccc2nc(C)cc(Nc3ccc([N+](=O)[O-])cc3)c2c1	Pf growth 96h inconclusive, Pf growth 48h 0.74µM (no result: NS1 function inh)
CC(=O)c1cccc(N(C(=O)CS(=O)CC(=O)Nc2ccc(F)cc2)C(C(=O)NC2CCCCC2)c2ccc(C)o2)c1 (stereo not drawn)	Pf growth 96h 4.1µM, Pf growth 48h inconclusive
Cn1c(-c2ccccc2)cnc1NCc1cc(Cl)ccc1O	Pf growth 48h 12µM, Giardia FBPA inh inconclusive, Cycloheximide cs 17
CN1C(=O)C(O)(CC(=O)/C=C/C=C/c2ccccc2)c2ccccc21 (stereo not drawn)	Pf growth 96h inconclusive
CCC(=NC1CC1)c1c(O)n(C2CCCCC2)c(=O)[nH]c1=O	Pf growth 96h inconclusive, Pf growth 48h inconclusive
CCC(COC)NC(=O)CCc1nnc(Cc2c[nH]c3ccccc23)o1 (stereo not drawn)	Pf growth 96h 13µM
O=C(O)CCC(=O)Nc1ccccc1C(=O)Nc1ccccc1	none (no result: Pf growth 96h)
Cc1ccc(NC(=O)COC(=O)c2ccc(CN3CCCC3=O)cc2)cc1C	none (no result: Giardia FBPA inh, Shiga toxin inh, Cycloheximide cs, NS1 function inh)
CCOC(=O)[C@@H]1[C@H]2COc3ccccc3[C@@H]2N2C(=O)N(c3ccc(Cl)cc3)C(=O)[C@]12C	none
CC[C@@H](C)C(NC(=O)OC(C)(C)C)c1cn([C@@H](Cc2cc3ccccc3[nH]2)C(=O)N2CCN(C(=O)OC(C)(C)C)CC2)nn1 (stereo partly drawn)	Pf growth 96h 3.7µM, Pf growth 48h inconclusive
COc1ccc(OC)c2[nH]c(=O)c(CCNC(=O)c3ccc(S(=O)(=O)N4CCCCC4)cc3)cc12	Pf growth 48h 9.3µM
O=C(COC(=O)c1ccccc1)NCC1CCCO1 (stereo not drawn)	Shiga toxin inh 46, Cycloheximide cs 24 (no result: Pf growth 96h)
CC(NS(=O)(=O)c1ccccc1)C1COc2ccccc2O1 (stereo not drawn)	Cycloheximide cs 31.2 (no result: Pf growth 48h)
Cc1cccc(Oc2nc(CN3CCOCC3)nc3sc4c(c23)CCCC4)c1	Pf growth 96h inconclusive, Pf growth 48h 10µM
Cc1c(C(=O)NC2CC2)oc2ccccc12	none (no result: Giardia FBPA inh, Shiga toxin inh, Cycloheximide cs, NS1 function inh)
CC1(NC(=O)Cc2c(Cl)cccc2Cl)CCS(=O)(=O)C1 (stereo not drawn)	Pf growth 48h inconclusive (no result: Giardia FBPA inh, Shiga toxin inh, Cycloheximide cs, NS1 function inh)
CCOc1cc(C(=O)NCCc2ccc(S(N)(=O)=O)cc2)cc(OCC)c1OCC	Pf growth 96h inconclusive
COc1cccc(OC)c1C(=O)Nc1nc2ccc([N+](=O)[O-])cc2s1	Pf growth 48h inconclusive
CC(NC(=O)Cc1ccsc1)c1ccc(F)cc1 (stereo not drawn)	none
c1ccc(-c2ccc(CN3CCSCC3)cc2)cc1	Pf growth 96h 13µM, Giardia FBPA inh inconclusive, Shiga toxin inh 77, Cycloheximide cs 25
CCN(CC)CCN(Cc1cc2cc(C)ccc2[nH]c1=O)C(=S)NCc1ccco1	Pf growth 96h inconclusive, Pf growth 48h 6.6µM
Cc1c(C(=O)Nc2ccc(N3CCOCC3)cc2)oc2ccccc12	Shiga toxin inh 97, Cycloheximide cs 40
Cc1noc(C)c1-c1nc(N(C)Cc2ccco2)c2ccccc2n1	none (no result: Pf growth 96h, Pf growth 48h, Shiga toxin inh, Cycloheximide cs, NS1 function inh)
COc1ccc(S(=O)(=O)N2CCN(C)CC2)cc1	Pf growth 96h inconclusive, NS1 function inh inconclusive
